{
  "source": "ChEMBL document CHEMBL1201862",
  "about": "“PubChem BioAssay data set” (2004)",
  "note": "About 910 (0.23%) of roughly 390,000 compounds were called active. Another 5% or so got no clear call; they are omitted. No cut-off for these calls is given here. This excerpt belongs to a sample that is enriched for actives.",
  "data": [
    {"target": "T1, Ubiquitin carboxyl-terminal hydrolase 1 (Homo sapiens) (UniProt O94782)", "T1 sequence (whole entry)": "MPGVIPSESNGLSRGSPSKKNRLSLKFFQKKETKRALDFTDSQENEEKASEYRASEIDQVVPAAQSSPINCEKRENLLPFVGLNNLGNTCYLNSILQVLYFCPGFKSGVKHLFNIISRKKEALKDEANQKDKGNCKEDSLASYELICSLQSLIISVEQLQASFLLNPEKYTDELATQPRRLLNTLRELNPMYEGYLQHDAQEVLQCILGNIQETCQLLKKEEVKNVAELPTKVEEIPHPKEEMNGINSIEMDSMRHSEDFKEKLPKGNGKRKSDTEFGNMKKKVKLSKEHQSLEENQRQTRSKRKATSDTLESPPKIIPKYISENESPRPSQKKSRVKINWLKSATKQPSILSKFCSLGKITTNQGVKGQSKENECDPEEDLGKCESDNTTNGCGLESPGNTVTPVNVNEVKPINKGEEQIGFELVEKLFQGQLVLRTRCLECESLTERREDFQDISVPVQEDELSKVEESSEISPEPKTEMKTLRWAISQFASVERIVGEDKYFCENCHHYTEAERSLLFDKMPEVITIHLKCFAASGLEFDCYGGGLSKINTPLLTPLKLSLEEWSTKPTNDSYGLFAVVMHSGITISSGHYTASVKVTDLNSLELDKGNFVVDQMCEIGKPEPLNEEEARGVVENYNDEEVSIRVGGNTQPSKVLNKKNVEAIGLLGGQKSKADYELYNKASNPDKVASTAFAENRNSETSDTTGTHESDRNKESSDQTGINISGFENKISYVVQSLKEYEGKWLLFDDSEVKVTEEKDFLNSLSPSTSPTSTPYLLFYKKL", "experiment": "Inhibitors of USP1/UAF1: Primary Screen.", "assay_type": "functional", "values": [
      {"smiles": "CCn1nc(-c2ccccc2)nc2c(=O)n(C)c(=O)nc1-2", "Potency": "89.1 µM (active)"}
    ]}
  ]
}
